Only a selection was taken, and hits are over-represented in it overall.
DT40 TDP1 CPT: growth inhibition of DT40 Tdp1-/-;hTDP1 cells with camptothecin (screen for TDP1 inhibitors); chicken DT40 Tdp1-/-;hTDP1 cells + 20 nM CPT, ATP luminescence, 48 h; Potency, µM (series often up to 46.2 µM), for the others: at the top dose activity change, negative = growth inhibition, hits mostly inhibitors; 12% of 420,000 active; AID 686979; also: potency is read from the fitted curve at half-maximal effect; nearly all actives have a fitted effect of over 55% in size
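Chicken DT40 Tdp1-/- cells stably complemented with human TDP1 were seeded at 400 cells/well in medium containing 20 nM camptothecin, exposed to pin-transferred compounds, and grown at 37 °C for at least 48 hr. Viability was read as ATP luminescence.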
HT1080 IDH1KD tx: HT-1080 IDH1 knockdown cell toxicity (counter line); HT-1080 IDH1 knockdown viability, ATP luminescence, 48 h; Potency, µM (highest dose often 46.1 µM), for inactives: at the highest dose activity, negative = toxicity, actives largely listed as cytotoxic; 2% of 360,000 active; AID 686971;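 also: potency is read from the fitted curve at half-maximal effect; 0% = DMSO wells and -100% = cell-free medium wells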
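IDH1KD HT-1080 cells, 750/well, RPMI + 5% FBS; compound pinned after 2 h settling; 48 h, 37 °C; CellTiter-Glo luminescence; % activity normalised to DMSO and no-cell wells; curves fitted, classed by r2 and efficacy.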
IL-1B inflam inh: inflammasome signaling inhibition, IL-1 beta readout. THP-1 LPS/ATP IL-1B secretion, AlphaLISA, 16 h; active compounds read low. activity change, % at 57.5 µM. 4.7% of 360,000 active; in the data active = activity change below about -50%; inconclusive = mostly about -30% to -49%
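Secreted IL-1B measured by AlphaLISA bead assay after 16 h compound exposure of THP-1 cells; compounds (final up to 57.5 uM) added 1 h before LPS (250 ng/mL) and ATP (1.25 mM) stimulation; lower signal means less secretion.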
HT1080NT lethal: kills 2HG-producing HT-1080-NT fibrosarcoma cells | HT-1080-NT fibrosarcoma viability, CellTiter-Glo ATP luminescence, 48 h | Potency, µM (titrated, usually from 46.1 µM), for the others: top-dose activity, negative = less viability, actives largely listed as cytotoxic | 1.6% of 360,000 active;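 also: NT is the 2HG producing partner of a matched IDH1 knockdown line; potency is read from the fitted curve at half-maximal effect; 0% = DMSO-treated cells and -100% = media-only wells without cells; nearly all actives have a fitted effect of over 55% in size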
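A 48-hour cytotoxicity screen used HT-1080-NT cells plated 2 hours before compound delivery. ATP-based CellTiter-Glo luminescence measured viability, normalized to DMSO and no-cell controls.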
12-LOX inh: ALOX12 (human) lipoxygenase inhibition | purified 12hLO, xylenol orange hydroperoxide absorbance | 1.1% of 580,000 active | P18054 | Potency, µM (titrated, usually from 108 µM), inactives show at the highest dose activity change, negative = inhibition, usual class: inhibitors; also: potency is read from the fitted curve at half-maximal effect
Target sequence (P18054 whole entry, looked up): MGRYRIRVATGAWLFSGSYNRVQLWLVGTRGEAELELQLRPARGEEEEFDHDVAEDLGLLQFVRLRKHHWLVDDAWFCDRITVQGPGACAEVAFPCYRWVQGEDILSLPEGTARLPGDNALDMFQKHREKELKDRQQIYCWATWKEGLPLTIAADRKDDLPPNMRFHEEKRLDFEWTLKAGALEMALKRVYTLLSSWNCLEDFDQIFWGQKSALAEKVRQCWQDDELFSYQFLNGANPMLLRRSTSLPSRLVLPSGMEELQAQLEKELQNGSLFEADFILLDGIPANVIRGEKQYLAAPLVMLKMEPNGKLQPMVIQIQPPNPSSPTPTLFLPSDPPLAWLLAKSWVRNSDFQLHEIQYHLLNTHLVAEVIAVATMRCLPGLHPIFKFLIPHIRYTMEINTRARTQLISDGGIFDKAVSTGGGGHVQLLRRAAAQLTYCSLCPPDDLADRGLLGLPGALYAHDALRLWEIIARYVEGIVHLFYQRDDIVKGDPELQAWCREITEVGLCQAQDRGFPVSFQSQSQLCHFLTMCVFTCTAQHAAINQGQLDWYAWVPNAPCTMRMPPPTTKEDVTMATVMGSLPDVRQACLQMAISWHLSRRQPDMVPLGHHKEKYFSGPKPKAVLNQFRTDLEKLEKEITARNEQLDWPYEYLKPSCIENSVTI
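Purified human 12hLO at 150 nM in 25 mM Hepes, 0.01% Triton X-100, pH 7.0, preincubated 15 min at room temperature with compound. Reaction started with 40 uM arachidonic acid, 30 min at room temperature. Hydroperoxide measured by Fe-xylenol orange, 573/405 nm absorbance ratio.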
TDP1 cell noCPT: qHTS for Inhibitors of human tyrosyl-DNA phosphodiesterase 1 (TDP1): qHTS in cells in absence of CPT; DT40 Tdp1-/- hTDP1 cells, no CPT, ATP luminescence, 48 h; Potency, µM (titrated, usually from 46.2 µM), for the others: at the top dose activity change, negative = growth inhibition, actives largely listed as inhibitors; 15% of 420,000 active; also: potency is read from the fitted curve at half-maximal effect; nearly all actives have a fitted effect of over 55% in size
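Chicken DT40 Tdp1-/- cells stably complemented with human TDP1 were seeded at 400 cells/well with DMSO in place of 20 nM camptothecin. After compound pinning, cells grew at least 48 hr at 37 °C; viability read by CellTiter-Glo luminescence.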
* marks the source's active call; other numbers are inactive results. Unless noted, calls follow the shape of the dose curve; as a rule, active = well fitted curve in the direction sought with a large enough effect; inconclusive = small, poorly fitted or top-dose-only effect, or another doubt; inactive = no such curve, though single readings can be large; an effect the other way counts as inactive or inconclusive. Unless noted, % is scaled to controls: 0 for no effect and ±100 for the full control effect.

What do the screens show for `CC(=O)c1cccc(-c2cnc3c(NC=O)cc(-c4ccccc4)cn23)c1`?
DT40 TDP1 CPT: inconclusive; HT1080 IDH1KD tx: -7%; IL-1B inflam inh: 103; HT1080NT lethal: 7%; 12-LOX inh: 5%; TDP1 cell noCPT: 21µM*

What do the screens show for `COCCCN(C(=S)Nc1c(C)cc(C)cc1C)C(C)c1ccccn1` (centres undefined)?
DT40 TDP1 CPT: inconclusive; HT1080 IDH1KD tx: 11%; IL-1B inflam inh: 1; HT1080NT lethal: 21%; 12-LOX inh: inconclusive; TDP1 cell noCPT: 21µM*

How did COc1ccc(CCNC(=O)c2nc(SCc3ccc(C)cc3)ncc2Cl)cc1OC do in these assays?
DT40 TDP1 CPT: 12µM*; 12-LOX inh: -13%; TDP1 cell noCPT: 10µM*

How did O=C(O)C1(Nc2ccccc2)CCCC1 do in these assays?
DT40 TDP1 CPT: 6%; HT1080 IDH1KD tx: 6%; IL-1B inflam inh: 21; HT1080NT lethal: 13%; 12-LOX inh: inconclusive; TDP1 cell noCPT: 1%

Results for CCOc1ccc(C2=Nn3c(nnc3-c3ccccc3)SC2)cc1Cl ?
DT40 TDP1 CPT: -4%; HT1080 IDH1KD tx: -5%; IL-1B inflam inh: 33; HT1080NT lethal: -10%; 12-LOX inh: -12%; TDP1 cell noCPT: -19%

What do the screens show for `COc1ccc(-c2sc3cc(OC)ccc3c2-c2ccc(OCCN3CCOCC3)cc2)cc1`?
DT40 TDP1 CPT: inconclusive; HT1080 IDH1KD tx: -23%; IL-1B inflam inh: 6; HT1080NT lethal: inconclusive; 12-LOX inh: -16%; TDP1 cell noCPT: inconclusive

How did CO[C@H]1C[C@@H](O)C12CCN(C(=O)c1oc(COc3ccccc3)cc1C)CC2 do in these assays?
12-LOX inh: 41%

How did CCOc1ccc(C(=O)Nc2ccc3c(c2)OCCO3)cc1OC do in these assays?
DT40 TDP1 CPT: inconclusive; HT1080 IDH1KD tx: inconclusive; IL-1B inflam inh: -9; HT1080NT lethal: inconclusive; 12-LOX inh: -11%; TDP1 cell noCPT: -8%

What do the screens show for `O=C(NCc1ccnc(N2CCCC2)c1)c1ccc(Cl)c(S(=O)(=O)N2CCCCCC2)c1`?
12-LOX inh: 20%

How did CN1CCN(C(N)=NC(=O)c2ccccc2)CC1 do in these assays?
DT40 TDP1 CPT: -4%; HT1080 IDH1KD tx: 3%; IL-1B inflam inh: 13; HT1080NT lethal: 11%; 12-LOX inh: -24%; TDP1 cell noCPT: -12%

How did CN(C)S(=O)(=O)c1ccc(Cl)c(C(=O)Nc2ccc(S(=O)(=O)N3CCOCC3)cc2)c1 do in these assays?
DT40 TDP1 CPT: 10µM*; HT1080 IDH1KD tx: 0%; IL-1B inflam inh: 8; HT1080NT lethal: 0%; 12-LOX inh: 0%; TDP1 cell noCPT: 9.2µM*

How did COc1ccccc1N(C)S(=O)(=O)c1ccc(C(=O)Nc2cccc(S(=O)(=O)N3CCOCC3)c2)cc1 do in these assays?
DT40 TDP1 CPT: inconclusive; HT1080 IDH1KD tx: inconclusive; IL-1B inflam inh: -9; HT1080NT lethal: -14%; 12-LOX inh: 20%; TDP1 cell noCPT: 10µM*

Results for O=C1N=C(N2CCOCC2)S/C1=C\c1ccncc1 ?
DT40 TDP1 CPT: -11%; HT1080 IDH1KD tx: -2%; IL-1B inflam inh: -5; HT1080NT lethal: 13%; 12-LOX inh: 116%; TDP1 cell noCPT: -16%

Results for CC1CCN(C(=O)CSc2n[nH]c(-c3cc(Br)ccc3O)n2)CC1 ?
12-LOX inh: 32µM*

What do the screens show for `COC(=O)c1sccc1NC(=O)c1c(F)c(F)c(F)c(F)c1F`?
DT40 TDP1 CPT: inconclusive; HT1080 IDH1KD tx: inconclusive; IL-1B inflam inh: -102*; HT1080NT lethal: 18µM*; 12-LOX inh: 84%; TDP1 cell noCPT: inconclusive

Results for COc1cccc(C(=O)COC(=O)C(CC(=O)c2ccccc2)Nc2ccc(F)cc2)c1 (centres undefined) ?
12-LOX inh: -23%

How did Cc1ccc(C2(C)CC(C)(C)N(C(=O)CSc3nnc(C)s3)c3ccccc32)cc1 (centres undefined) do in these assays?
DT40 TDP1 CPT: 21µM*; HT1080 IDH1KD tx: inconclusive; IL-1B inflam inh: -85*; HT1080NT lethal: inconclusive; 12-LOX inh: 0%; TDP1 cell noCPT: 16µM*

How did Cc1cc(C)c2[nH]c(=O)c(CN(CC3CCCO3)C(=S)Nc3ccccc3)cc2c1 (centres undefined) do in these assays?
DT40 TDP1 CPT: inconclusive; HT1080 IDH1KD tx: 11%; IL-1B inflam inh: 16; HT1080NT lethal: 3%; 12-LOX inh: -7%; TDP1 cell noCPT: inconclusive

Results for COc1ccc(SC(C)C(=O)NC(C)(C)C)cc1 (centres undefined) ?
12-LOX inh: 34%

What do the screens show for `CC1=C(C(=O)OCCOc2ccccc2)C(c2ccsc2)NC(=O)N1C` (centres undefined)?
DT40 TDP1 CPT: inconclusive; HT1080 IDH1KD tx: -17%; IL-1B inflam inh: -23; HT1080NT lethal: 0%; 12-LOX inh: -8%; TDP1 cell noCPT: 21µM*

Results for O=C1c2[nH]nc(-c3ccccc3O)c2C(c2cccc(Cl)c2)N1CC1CCCO1 (centres undefined) ?
DT40 TDP1 CPT: inconclusive; HT1080 IDH1KD tx: inconclusive; IL-1B inflam inh: -9; HT1080NT lethal: -28%; 12-LOX inh: -19%; TDP1 cell noCPT: 18µM*

How did O=C(CCc1c[nH]c2ccccc12)N1CCN(CC(=O)N2CCCCCC2)CC1 do in these assays?
12-LOX inh: -2%

What do the screens show for `CNc1ccc(C=C2C=CC=C2)cc1`?
DT40 TDP1 CPT: 11µM*; TDP1 cell noCPT: inconclusive

Results for CC(=O)C1=C(C)N(Cc2ccc(F)cc2)C(=S)NC1c1cccc(Br)c1 (centres undefined) ?
12-LOX inh: 40µM*

What do the screens show for `COc1cccc(C2CC(=O)N3CN(C4CCCCC4)CSC3=C2C#N)c1` (centres undefined)?
DT40 TDP1 CPT: inconclusive; 12-LOX inh: 13µM*; TDP1 cell noCPT: inconclusive

What do the screens show for `COc1ccc(CNC(=S)NCc2ccc(Cl)cc2)cc1OC`?
DT40 TDP1 CPT: inconclusive; HT1080 IDH1KD tx: -21%; IL-1B inflam inh: -18; HT1080NT lethal: -1%; 12-LOX inh: 50µM*; TDP1 cell noCPT: -13%

Screening results (PubChem BioAssay)
